# Only some compounds are listed: those with a hit (about 2.8% of all), similar ones and a draw of the others.
# Shn3 3UTR inh: reduces Shn3 3'UTR luciferase signal in osteoblasts; Clone20 osteoblast Shn3 3'UTR firefly luciferase, 24 h; inhibition, % at 12.5 µM; 360,000 compounds, 0.52% hits;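 active means mean inhibition of at least 75% with every replicate also reaching 75%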;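 further: 0% = median of neutral control wells and 100% = pilot-screen positive control compound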
# CF NFkB block: blocks PAF-induced NF-kB reporter in cystic fibrosis cells; inhibition, % at 5 µM; 360,000 compounds, 0.86% hits; KKLEB NF-kB-GFP reporter, GFP fluorescence overnight;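 active means at least 50% inhibition at 5 µM, scaled per plate between neutral and stimulator controls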;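 further: PAF is a Pseudomonas aeruginosa culture filtrate used as stimulus; plate controls were PAF-stimulated DMSO wells for no effect and unstimulated DMSO wells for full effect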
# Peg3 prom inh-1: inhibitors of Peg3 promoter | inhibition, % at 20 µM | HeLa PEG-Prom luciferase reporter, luminescence, overnight | 360,000 compounds, 1.7% hits | AID 588405;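 active means inhibition of at least 50% at 20 µM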
# HIF-2a inh: HIF-2a inhibition; 786-0 RCC cells HIF-2a reporter, luciferase luminescence, overnight; inhibition, % at 18.8 µM; 360,000 compounds, 0.72% hits;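 active means inhibition of the luminescence signal of 40% or more relative to plate controls, in a single-dose primary screen at 18.75 µM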
# TRPM1 prom inh: inhibitors of MITF-driven TRPM1 promoter in melanoma cells; SK-MEL-5 TRPM1 promoter luciferase, 24 h; AID 488899; inhibition, % at 12.5 µM; 330,000 compounds, 0.83% hits;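 active means mean inhibition across replicates of 60% or more, whatever share of single replicates reaches that level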
# KKLEB cytotox: CF airway cell cytotoxicity counter-screen | KKLEB CF airway cells viability, ATPlite luminescence, overnight; stronger effect = lower value; cells stimulated with P. aeruginosa culture filtrate | activity change (cytotoxicity), % at 5 µM | 360,000 compounds, 0.36% hits | AID 602141;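 active means corrected activity change at or below -50% at 5 µM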
# Peg3 prom inh-2: confirmation of Peg3 promoter inhibitors; 1,300 compounds, 84% hits; shares compounds with Peg3 prom inh-1; AID 602417; inhibition, % at 20 µM; HeLa PEG-Prom luciferase reporter, luminescence, overnight;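 active means at 20 µM dose, 40% or more inhibition averaged across four replicates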
# Numbers without * were called inactive; u = inconclusive; x = no result given.
SMILES,Shn3 3UTR inh,CF NFkB block,Peg3 prom inh-1,HIF-2a inh,TRPM1 prom inh,KKLEB cytotox,Peg3 prom inh-2
O=C(Nc1ccc2nc3n(c(=O)c2c1)CCCC3)c1ccccc1F,-41,-5,-120,-154,-38,3,x
CC(NC(=O)c1cc2c(s1)CS(=O)(=O)C2)c1ccccc1 (stereo not drawn),-26,14,1,3,-2,-10,x
Cc1nn(-c2ccccc2)c(Cl)c1C(=O)Nc1nnc(C2CCCC2)s1,-4,9,-4,-14,-10,-2,x
Nc1ccccc1S(N)(=O)=O,1,0,10,-6,9,7,x
O=C(/C=C/c1ccccc1)Nc1cccc(C(=O)O)c1,69,-4,85*,87*,99*,3,77*
COc1cc(-c2cc(C(=O)N(C)Cc3ccccc3)c3ccccc3n2)cc(OC)c1OC,25,-24,56*,10,10,-5,52*
CCOc1cc(CNCCO)cc(Br)c1OCc1ccccc1Cl,53,13,106*,8,47,-6,74*
CN(C)CCN(C(=O)CCS(=O)(=O)c1ccccc1)c1nc2c(F)cccc2s1,-11,16,-21,5,-12,9,x
CC(=O)Nc1ccc(CN(C)c2c(C)nc3ccc(C(=O)N4CCN(C(C)=O)CC4)cn23)cc1,-12,4,-7,-3,x,-1,x
COc1ccccc1-n1nnnc1SCC(=O)NCC1CCCO1 (stereo not drawn),2,-16,13,1,-9,0,x
COc1cccc(CN(C)C(=O)c2cc(-c3cccs3)nc3ccccc23)c1,2,-9,61*,5,-12,-7,67*
COc1ccc(S(=O)(=O)N2c3ccccc3OCC2c2ccccc2)cc1 (stereo not drawn),13,12,50*,29,22,-13,46*
COc1ccc(CN2CCN(C(=O)c3cc(-c4cccnc4)nc4ccc(Cl)cc34)CC2)c(OC)c1OC,21,2,94*,12,-4,-22,56*
CC[C@@H]1[C@H]2CCCC(=O)N3CC[C@@H](C[C@@H]1OC(=O)Nc1ccccc1)[C@@H]23,0,-9,-3,-5,2,13,x
O=C(Nc1nccs1)c1cc2c(s1)CCCCC2,29,-11,58*,51*,46,-54*,16
CC(C)(C)NCCC(O)c1cc(C(F)(F)F)nc2c(C(F)(F)F)cccc12 (stereo not drawn),14,16,42,-14,-1,-18,x
Cc1ccc(C(C)C)cc1OCCn1cncn1,5,-8,5,17,-4,13,x
CN1CCC2(CC1)N=C(c1ccc(F)cc1)C(=S)N2C(=O)c1ccc(C(C)(C)C)cc1,9,1,70*,-12,14,0,84*
Cc1ccc2c(CC(=O)NCCc3ccc(S(N)(=O)=O)cc3)coc2c1,-6,-34,-12,6,0,25,x
O=C(NCCCN1CCCC1=O)c1ccc(Cl)c(Cl)c1,9,19,-13,-1,-1,-8,x
CCCCCCSc1cc(-c2nc3ccc(C)cn3c2NCCCC)ccc1OC,61,38,79*,-36,0,-10,93*
O=C(C[C@H]1C[C@H](C(=O)N2CCCCC2)[C@@]2(CCc3ccccc3)c3[nH]c4ccc(Cl)cc4c3CCN2C1=O)NCCN1CCOCC1,1,19,80*,10,-3,-10,-2
CCn1c(SCC(=O)Nc2nc3ccc(OC)cc3s2)nc2c1c(=O)n(C)c(=O)n2C,72,-15,62*,-12,-3,0,35
O=C(Nc1ncc([N+](=O)[O-])s1)c1ccc2c(c1)OCO2,30,46,70*,61*,65*,-11,64*
COC(=O)C1=CN(c2cccc(OCc3ccccc3)c2)C(N)=C(C#N)C1c1cccc(F)c1 (stereo not drawn),x,x,x,0,x,x,x
SMILES,Shn3 3UTR inh,CF NFkB block,Peg3 prom inh-1,HIF-2a inh,TRPM1 prom inh,KKLEB cytotox,Peg3 prom inh-2
O=C(N/N=C/c1c(O)ccc2ccccc12)c1ccc(CO)nc1,82,-10,55*,22,46,-4,70*
COc1ccc(-c2cc(C(=O)N(C)CC(=O)Nc3ccccc3Br)c3ccccc3n2)cc1OC,2,21,54*,-1,-2,-26,27
O=c1oc2ccccc2c(NC(c2ccccc2)c2ccccc2)c1[N+](=O)[O-],14,9,35,10,-8,0,x
O=C1NCCc2c1[nH]c1ccccc21,-3,8,9,-1,16,-1,x
CCCN1CCc2c(sc(NC(=O)c3ccc(S(=O)(=O)N4CCN(C(=O)OCC)CC4)cc3)c2C(N)=O)C1,15,-11,65*,22,51,-12,58*
c1ccc2c(c1)COC(CNC1CCCCC1)OC2,-18,5,-34,-34,2,-18,x
CCOC(=O)c1cc2sccc2n1CC(=O)O,-6,-6,0,11,-6,0,x
COc1cccc(/C=C2\SC(=S)N(CCCC(=O)Nc3ccc(C(=O)O)cc3)C2=O)c1,-6,-4,-9,-25,-6,-3,x
O=C(N/N=C/c1ccccc1)c1ccc2c(c1)OCO2,-49,-10,-106,-126,-42,5,x
O=C1C2C3C=CC(CC3)C2C(=O)N1c1ccccc1 (stereo not drawn),-21,5,8,15,11,2,x
C=CCn1c(COc2ccccc2)nnc1SC(C)C(=O)N/N=C/c1cc(Cl)ccc1O (stereo not drawn),u,3,60*,11,u,-6,71*
Cc1ccc(NC(=O)c2nc[nH]c2C(=O)NCCCCNC(=O)c2[nH]cnc2C(=O)Nc2ccc(C)cc2)cc1,38,86*,74*,-4,3,-83*,43*
C[C@@H]1CN([C@@H](C)CO)C(=O)CCCn2nncc2CO[C@H]1CN(C)S(=O)(=O)c1ccccc1F,9,4,4,6,x,-4,x
CCN(C(=O)CSc1nc2n[nH]c(C)c2c(=N)n1-c1ccc(Cl)c(C)c1)c1cccc(C)c1,27,27,72*,18,19,6,49*
Cc1ccc(C(=O)N2CCN(c3ccc([N+](=O)[O-])c(NCc4cccnc4)c3)CC2)cc1,16,-14,56*,15,-3,3,48*
COc1cc(/C=C/c2ccc3cccc(O)c3n2)ccc1O,22,-40,103*,-296,25,1,57*
Cc1cc(Br)c(NC(=O)CN2CCCC2)c(Br)c1,-1,9,-96,-128,-12,-12,x
